High-throughput results (PubChem)
Pf growth 96h: Primary qHTS for delayed death inhibitors of the malarial parasite plastid, 96 hour incubation; 320,000 compounds, 6.9% hits; Potency, µM (titrated, usually from 28.7 µM), for the others: at the top dose activity change, negative = inhibition, most hits filed as inhibitors; P. falciparum luciferase reporter growth, 96 h; AID 504834, 2011; further: potency means the concentration at half of the fitted maximal effect
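Luminescence readout: decreased luciferase signal marks inhibited growth of reporter-expressing P. falciparum in infected red cells (2% hematocrit, 0.05% parasitemia final), exposed to compound two generations (96 h, 37 C, 5% CO2).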
HCV inh: qHTS Assay for Inhibitors of Hepatitis C Virus (HCV); AID 651820, 2012; 340,000 compounds, 3.4% hits; Potency, µM (top dose mostly 41.8 µM), inactives show top-dose activity change, negative = inhibition, usual class: inhibitors; Huh7.5.1 HCVcc-Cre infection, luciferase reporter, 44 h; further: potency means the concentration at half of the fitted maximal effect
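Cells (1,000/well) were plated 4 h before compound, then infected with HCVcc-Cre virus (~0.5 moi). After 44 h further culture, infection was read as luciferase luminescence following a 15 min substrate incubation at room temperature.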
Pf growth 48h: Primary qHTS for delayed death inhibitors of the malarial parasite plastid, 48 hour incubation. Potency, µM (highest dose often 28.7 µM), for the others: at the top dose activity change, negative = inhibition, actives largely listed as inhibitors. 310,000 compounds, 5.9% hits. P. falciparum luciferase growth in erythrocytes, 48 h. AID 504832, 2011; further: potency means the concentration at half of the fitted maximal effect
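A one-generation exposure of luciferase-tagged malaria parasites in RPMI 1640/Albumax erythrocyte culture, 37 C and 5% CO2. Inhibition is inferred from decreased luminescence after adding detection reagent.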
Lassa entry inh: qHTS for Inhibitors of binding or entry into cells for Lassa Virus | Lassa virus pseudotype entry inhibition, cell reporter | Potency, µM (series often up to 37.9 µM), for the others: top-dose activity change, negative = inhibition, usual class: inhibitors | 300,000 compounds, 1.2% hits | AID 540256, 2011; calls by dose curve; tested in HEK293 cells; further: potency means the concentration at half of the fitted maximal effect; nearly all actives have a fitted effect of over 50% in size
HCMV antiviral: qHTS Assay for inhibitors of the human cytomegalovirus (HCMV); HFF cells, HCMV-luciferase reporter, 72 h; hits give low values; activity change, negative = inhibition, % at 57.5 µM; 410,000 compounds, 4.5% hits; in the data active means activity change below about -60%; inconclusive means no clear call, values can overlap the other calls; inactive means above about -39%
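Human foreskin fibroblasts infected with luciferase-reporter HCMV at MOI 1 PFU/cell, compounds at two doses. Luciferase measured 72 h post infection; normalized to buffer-only basal and Salinomycin (10uM) controls.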
MARV entry inh: qHTS for inhibitors of binding or entry into cells for Marburg Virus. 300,000 compounds, 1.8% hits. Marburg virus pseudotyped entry inhibition, cell reporter. Potency, µM (titrated, usually from 37.8 µM), for inactives: at the top dose activity change, negative = inhibition, most hits filed as inhibitors; calls by dose curve; tested in HEK293 cells; further: potency means the concentration at half of the fitted maximal effect
* = called active by the depositor; ? = inconclusive; . = not tested or not shown; ! = not confirmed by another sample; [ ] = remark or other dose. Hits are enriched below; roughly 14% of the tested compounds scored in any of these assays. Unless noted, the call rests on the fitted dose curve; in most records, active means well fitted inhibition curve with a large enough effect; inconclusive means small, poorly fitted or top-dose-only effect, or another doubt; inactive means no such curve, though single readings can be large or run the other way. On the % scale 0 is the no-effect control and ±100 the full control effect.

SMILES	Pf growth 96h	HCV inh	Pf growth 48h	Lassa entry inh	HCMV antiviral	MARV entry inh
O=[N+]([O-])c1cccc(/C=C/C=N/Nc2nc(N3CCCCC3)nc(N3CCCCC3)n2)c1	1%	?	6%	.	?	13%[46.1 µM]
CC(=O)Nc1cccc(C(=O)/C=C/c2ccc(F)cc2)c1	?	?	-10%	?	-99*	?
C[C@@H]1CN([C@@H](C)CO)C(=O)CCCn2cc(nn2)CO[C@H]1CN(C)C(=O)C1CCCCC1	.	.	.	.	-31	.
COc1cc(C(CCN2CCCCC2)c2c(OC)cc(OC)c3c(C)cc(=O)oc23)cc(OC)c1OC (stereo not drawn)	9.3µM*	?	8.3µM*	.	-3	.
CCc1ccc(CN2CCCC(CNC(=O)c3cccc(OC)c3OC)C2)cc1 (stereo not drawn)	?	-14%	?	0%[46.1 µM]	-11	?
Cc1cc(OCC(=O)Nc2ccncc2)ccc1Br	13%	-12%	-11%	1%	-90*	0%
CC(=O)/C=C/n1c(=S)oc2ccccc21	-81%	4.5µM*	?	?	-100*	13µM*
COCCNC(=O)C1(C)CCCN(C(=O)c2cccc(C(F)(F)F)c2)C1 (stereo not drawn)	.	.	.	.	-15	.
COc1ccc(F)cc1S(=O)(=O)N1CCN(C(=O)c2ccco2)CC1	10µM*	15%	1%	3%	11	0%
Cc1ccc(NC(=O)Cn2cc(C(=O)c3ccccc3)c3ccccc32)cc1	.	.	.	?	-91*	?
CCc1ccccc1NS(=O)(=O)c1ccc2[nH]cc(C(=O)NC3CCCC3)c(=O)c2c1	-2%	5%	13µM*	?	24	?
CN(Cc1ccccc1)Cc1nc2c([nH]1)c(=O)n(C)c(=O)n2C	10µM*	3%	?	-1%	24	11%[46.1 µM]
O=C(Nc1cccc(S(=O)(=O)N2CCCC2)c1)c1cccc(OC(F)F)c1	9.3µM*	?	?	-7%	?	?
COc1ccc(OC)c(-c2csc(NC(=O)C3CSC4(C)CCC(=O)N34)n2)c1 (stereo not drawn)	?	3.2µM*	?	?	0	?
CN(C)C(=S)Oc1ccccc1C1SCCS1	.	.	.	.	-13	.
COc1ccc(S(=O)(=O)N(C)CC(=O)N2CCCCC2)cc1Cl	?	-1%	8%	6%	-29	14%
Oc1c(C(c2ccccc2Cl)N2CCCC2)ccc2cccnc12 (stereo not drawn)	?	10µM*	-54%[1.15 µM]	.	-5	.
Cc1ccc(OCCC(=O)Nc2cc(S(=O)(=O)N3CCOCC3)ccc2N2CCCC2)cc1	.	?	.	.	0	.
Cc1ccc(NS(=O)(=O)c2ccc(Cl)s2)nc1	14%	4%	17%	?	8	0%[46.1 µM]
O=C(c1cc(C2CC2)nc2ccccc12)N1N=C(C(F)F)CC1(O)C(F)F (stereo not drawn)	?	?	-6%	-13%	-15	-3%
N#Cc1ccccc1NC(=O)C(=O)NCC(c1cccnc1)N1CCc2ccccc21 (stereo not drawn)	.	.	.	-7%[46.1 µM]	22	.
COc1ccc(NC(=O)c2sc3nc(C)c(C(=O)Nc4ccc(C)cc4C)c(-c4cccs4)c3c2N)cc1	.	.	.	9%[46.1 µM]	-11	-4%[46.1 µM]
COc1ccccc1CNC(=O)c1oc2ccc(S(=O)(=O)N3CCCCC3)cc2c1C	.	.	.	?	-22	.
O=C(Nc1nnc([C@H]2C[C@H](O)[C@@H](CO)O2)s1)c1cccc(OC(F)(F)F)c1	.	.	.	.	1	.
C=C(C(C)=O)C(O)c1ccc(C(F)(F)F)cc1 (stereo not drawn)	.	.	.	.	.	-13%[14.2 µM]
SMILES	Pf growth 96h	HCV inh	Pf growth 48h	Lassa entry inh	HCMV antiviral	MARV entry inh
O=c1cc(CN2CCN(c3ccccc3)CC2)c2c(ccc3ccccc32)o1	10µM*	0%	13µM*	?	-25	?
COc1ccc(COC(=O)c2cc([N+](=O)[O-])ccc2N2CCOCC2)cc1F	?	32µM*	?	?	-73*	?
O=C(Cn1nc(N2CCN(c3ccccc3)CC2)ccc1=O)Nc1ccc(F)cc1F	.	.	.	-2%[46.1 µM]	-4	.
CCCCSc1ccc2nc(-c3ccc(C#N)cc3)cn2c1	-25%	?	18%	?	-4	-25%
CC(=O)COC(=O)c1ccc2noc(-c3ccccc3)c2c1	39%	-18%	28%	-2%	-68*	?
COc1ccc(C(c2nnnn2-c2c(C)cccc2C)N2CCC(n3c(=O)[nH]c4ccccc43)CC2)cc1 (stereo not drawn)	.	.	.	.	-69*	.
Cn1c(=O)n(C)c2cc(NC(=O)c3ccccc3)ccc21	.	.	.	.	16	.
COc1ccc(NC(=O)c2cc(-c3ccccc3O)no2)cc1	.	.	.	?	18	.
Cc1ccnc(NC(=O)CSc2nnc3c(n2)[nH]c2ccccc23)c1	-4%	.	8%	.	.	.
O=S(=O)(c1ccc2c(c1)OCCO2)N1CCN(c2ncnc3sccc23)CC1	-20%[5.75 µM]	1µM*	?	?	-91*	?
Cc1cc([N+](=O)[O-])c(C)cc1-c1ccc(/C=N/n2cnnc2)o1	-27%	-11%	8%	16%[46.1 µM]	16	12%[46.1 µM]
CCc1ccc(N=C2NC(=O)CS2)cc1	9.3µM*	-26%	?	25%	-8	?
CCCCc1ccc(NC(=S)Nc2ccc(Cl)c(S(=O)(=O)N(C)C)c2)cc1	?	?	-14%	?	-63*	?
CCOc1ccccc1NC(=O)Cn1nnc(-c2ccc(OCC)c(OCC)c2)n1	.	8.9µM*	-12%	?	11	?
O=C(COc1ccccc1F)OCc1cc(=O)n2nc(C3CC3)sc2n1	.	.	.	-15%[46.1 µM]	1	.
O=[N+]([O-])c1ccc(-c2csc(N3CCCCCC3)n2)cc1	?	-22%	11%	?	-24	-6%
COc1cc(C(=O)NC2CCCCC2)ccc1OC1CCN(C(C)=O)CC1	-28%	9%	-28%	-13%[46.1 µM]	37	1%[46.1 µM]
CCc1c(C)nc(SCc2nc(-c3ccccc3)no2)[nH]c1=O	.	.	.	2%[46.1 µM]	-37	.
COC(=O)c1cc(NC(=O)c2cc(-c3ccc(Cl)cc3)oc2C(F)(F)F)ccc1N1CCOCC1	?	?	12µM*	?	-18	?
